# Measured values taken from PubChem BioAssay.
# Inconclusive results are not listed. The source made the active and inactive calls.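 How the source made its calls, unless noted: active means normalized viability below 100% at a tested concentration; inactive means the rest.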
# Tests used:
# [1] = viability loss in pontine glioma line – cell-based, SU-DIPG-XXV, MIPE5.0, CellTiter-Glo, qHTS, dose response (AID 1347065; cut-off not given, nearly all actives have AC50 up to about 26 µM;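 further: cells exposed to compound for 48 hours before ATP readout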); conditions: CellTiter-Glo ATP luminescence
# [2] = JHH-DIPG-1 glioma cell viability, MIPE5.0 library, CellTiter-Glo luminescence, qHTS (AID 1347067; cut-off not given, nearly all actives have AC50 up to about 26 µM;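 further: cells exposed to compound for 48 hours before readout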); conditions: JHH-DIPG-1 glioma viability, CellTiter-Glo ATP luminescence
# [3] = SU-DIPG-XXV glioma cell viability, MIPE5.0 library, qHTS (AID 1347068; cut-off not given, nearly all actives have IC50 up to about 30 µM;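 on IC50: cells exposed to compound for 48 hours before viability readout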)
# [4] = liver-stage malaria parasite growth inhibition, primary screen, cell-based, HepG2, luciferase luminescence, HepG2 viability (AID 624349; in the data active means parasite load remaining mostly below about 12%, no sharp cut-off; inactive means mostly above about 10%;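 further: 100% = mean of DMSO negative control wells on the same plate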); conditions: P. berghei liver stage in HepG2, luciferase luminescence, concentration not given here; parasite load remaining: stronger effect = lower value; viability: measured here: HepG2 viability without parasites
# [5] = tested on: Hepatitis C virus NS3 helicase; assay: HCV NS3 helicase inhibitors, primary screen, biochemical, fluorescence polarization, LOPAC1280 library (AID 687035; in the data active means inhibition above about 37%); conditions: Purified HCV NS3 helicase, Cy5-dT15 ssDNA binding fluorescence polarization; stronger effect = higher value; concentration not given here
# [6] = Cy5 fluorescence quenching or enhancement artefacts, artefact control for HCV NS3 helicase inhibitor project, biochemical, LOPAC1280 (AID 687037; call rule not given here); conditions: Cy5-DNA-NS3h complex fluorescence interference counterscreen
# [7] = phospholipid biosynthesis inhibitors in animal cells, primary screen, cell-based, LOPAC library, screen 4 (AID 1347384; call rule not given here); conditions: phospholipid biosynthesis inhibition screen, at 10 µM
# [8] = viability rescue of complex I mutant cybrids, primary screen, cell-based, galactose medium, ATP luminescence (AID 1645843;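 active means z-score of at least 1.8 in each of two replicates, scored against plate mean and spread of sample wells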;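 further: positive z means more ATP and so rescue of galactose-driven cybrid death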); conditions: complex I mutant cybrid cells, 72 h, stronger effect = higher value
# [9] = modifiers of HSF1 nuclear foci, imaging, Selleck Cancer Library (AID 1347162; in the data active means plate-normalised HSF1 focus index below about 0.46); conditions: human cells, at 10 µM; SSMD: measured here: HSF1 foci SSMD mean; cell count: measured here: cell number; plate-normalised HSF1 focus index: stronger effect = lower value
# [10] = ovarian cancer cell viability with rucaparib, profiling panel, oncology-focused library, rucaparib conditional (AID 1508598); conditions: patient-derived ovarian cancer cells, CellTiter-Glo viability, 144 h, stronger effect = lower value
# [11] = biological target: NAD(+) hydrolase SARM1 (Homo sapiens) (UniProt Q6SZW1); assay: SARM1 TIR NADase inhibitors, cell lysate, NAD-Glo luminescence (AID 1508614;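 active means compound whose remaining NAD level is above about 45 nM, limit read from the data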); conditions: SAM-TIR HEK293T lysate NADase, at 1 µM, stronger effect = higher value
# [12] = at 0.000305 µM, OCI-C5x cells, with rucaparib 10 µM, 100% = cells with rucaparib alone
# [13] = at 0.000305 µM, OCI-C5x cells, without rucaparib
# [14] = at 0.000305 µM, OCI-P5x cells, with rucaparib 20 µM, 100% = cells with rucaparib alone
# [15] = at 0.000305 µM, OCI-P5x cells, without rucaparib
# [16] = at 0.00122 µM, OCI-C5x cells, with rucaparib 10 µM, 100% = cells with rucaparib alone
# [17] = at 0.00122 µM, OCI-C5x cells, without rucaparib
# [18] = at 0.00122 µM, OCI-P5x cells, with rucaparib 20 µM, 100% = cells with rucaparib alone
# [19] = at 0.00122 µM, OCI-P5x cells, without rucaparib
# [20] = at 0.00488 µM, OCI-C5x cells, with rucaparib 10 µM, 100% = cells with rucaparib alone
# [21] = at 0.00488 µM, OCI-C5x cells, without rucaparib
# [22] = at 0.00488 µM, OCI-P5x cells, with rucaparib 20 µM, 100% = cells with rucaparib alone
# [23] = at 0.00488 µM, OCI-P5x cells, without rucaparib
# [24] = at 0.0195 µM, OCI-C5x cells, with rucaparib 10 µM, 100% = cells with rucaparib alone
# [25] = at 0.0195 µM, OCI-C5x cells, without rucaparib
# [26] = at 0.0195 µM, OCI-P5x cells, with rucaparib 20 µM, 100% = cells with rucaparib alone
# [27] = at 0.0195 µM, OCI-P5x cells, without rucaparib
# [28] = at 0.0781 µM, OCI-C5x cells, with rucaparib 10 µM, 100% = cells with rucaparib alone
# [29] = at 0.0781 µM, OCI-C5x cells, without rucaparib
# [30] = at 0.0781 µM, OCI-P5x cells, with rucaparib 20 µM, 100% = cells with rucaparib alone
# [31] = at 0.0781 µM, OCI-P5x cells, without rucaparib
# [32] = at 0.313 µM, OCI-C5x cells, with rucaparib 10 µM, 100% = cells with rucaparib alone
# [33] = at 0.313 µM, OCI-C5x cells, without rucaparib
# [34] = at 0.313 µM, OCI-P5x cells, with rucaparib 20 µM, 100% = cells with rucaparib alone
# [35] = at 0.313 µM, OCI-P5x cells, without rucaparib
# [36] = at 1.25 µM, OCI-C5x cells, with rucaparib 10 µM, 100% = cells with rucaparib alone
# [37] = at 1.25 µM, OCI-C5x cells, without rucaparib
# [38] = at 1.25 µM, OCI-P5x cells, with rucaparib 20 µM, 100% = cells with rucaparib alone
# [39] = at 1.25 µM, OCI-P5x cells, without rucaparib
# [40] = at 5 µM, OCI-C5x cells, with rucaparib 10 µM, 100% = cells with rucaparib alone
# [41] = at 5 µM, OCI-C5x cells, without rucaparib
# [42] = at 5 µM, OCI-P5x cells, with rucaparib 20 µM, 100% = cells with rucaparib alone
# [43] = at 5 µM, OCI-P5x cells, without rucaparib
# Sequence of NAD(+) hydrolase SARM1 (Homo sapiens) (Q6SZW1 whole entry, looked up): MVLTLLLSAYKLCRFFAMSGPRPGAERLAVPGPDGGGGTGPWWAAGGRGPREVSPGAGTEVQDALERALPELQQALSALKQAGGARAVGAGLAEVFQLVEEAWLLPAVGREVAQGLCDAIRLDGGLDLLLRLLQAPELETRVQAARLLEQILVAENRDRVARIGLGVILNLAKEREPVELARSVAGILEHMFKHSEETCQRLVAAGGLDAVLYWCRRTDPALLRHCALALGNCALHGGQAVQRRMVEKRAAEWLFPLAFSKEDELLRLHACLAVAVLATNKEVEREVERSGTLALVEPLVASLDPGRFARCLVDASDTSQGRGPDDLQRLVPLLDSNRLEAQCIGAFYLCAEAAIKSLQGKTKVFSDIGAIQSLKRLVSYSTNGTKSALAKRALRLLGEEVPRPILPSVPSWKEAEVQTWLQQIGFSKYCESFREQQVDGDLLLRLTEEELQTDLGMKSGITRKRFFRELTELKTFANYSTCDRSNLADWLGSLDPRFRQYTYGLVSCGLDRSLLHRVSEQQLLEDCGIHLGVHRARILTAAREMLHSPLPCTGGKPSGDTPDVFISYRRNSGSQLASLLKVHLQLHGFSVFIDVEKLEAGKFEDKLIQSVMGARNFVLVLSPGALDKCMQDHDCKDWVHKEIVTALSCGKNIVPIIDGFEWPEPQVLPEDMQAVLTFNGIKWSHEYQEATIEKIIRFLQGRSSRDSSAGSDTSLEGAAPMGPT
smiles,measurement,setting,value
CN(C)CCCOc1ccc(-c2ccc3ncc4c(c3c2)n(C2CCOCC2)c(=O)n4C)cn1,AC50,[1],5.74 µM (active)
same,outcome,[2],inactive
CCc1cc2c(cc1N1CCC(N3CCOCC3)CC1)C(C)(C)c1[nH]c3cc(C#N)ccc3c1C2=O,AC50,[1],2.04 µM (active)
same,outcome,[3],inactive
O=C1Nc2nc(-c3c(O)cccc3OCC3CC3)cc([C@@H]3CCCNC3)c2CO1,AC50,[1],18.6 µM (active)
same,AC50,[2],26.3 µM (active)
same,IC50,[3],13.2 µM (active)
O=c1oc2c(C3OCCCO3)c(O)ccc2c2c1CNCC2,outcome,[1],inactive
same,outcome,[2],inactive
same,outcome,[3],inactive
COc1ccc(CNC(=O)c2cc(-c3cncc(Cl)c3)cnc2-c2ccccn2)nc1OC,outcome,[1],inactive
same,outcome,[2],inactive
same,outcome,[3],inactive
c1ccc(-c2ccc(CNc3nc(-c4ccccn4)nnc3-c3ccccc3)cc2)cc1,AC50,[1],3.32 µM (active)
same,AC50,[2],10.5 µM (active)
same,IC50,[3],2.95 µM (active)
COc1cc(N2CCN(C)CC2)ccc1Nc1ncc2c(n1)N(C)c1ccccc1C(=O)N2,AC50,[1],20.9 µM (active)
same,outcome,[3],inactive
CC(C)(O)CNc1nc(Nc2ccnc(C(F)(F)F)c2)nc(-c2cccc(C(F)(F)F)n2)n1,AC50,[1],14.8 µM (active)
same,outcome,[3],inactive
Cc1ccc(Nc2nnc(Cc3ccncc3)c3ccccc23)cc1Br,AC50,[1],14.8 µM (active)
same,AC50,[2],18.6 µM (active)
CN1CCN(CCCNc2ncc(Cl)c(-c3cc4c(C(=O)NC5CC5)cccc4s3)n2)CC1,AC50,[1],23.5 µM (active)
same,outcome,[3],inactive
C=CC(=O)Nc1ccc(F)c(-c2ncnc3[nH]cc(C(=O)OCC)c23)c1,AC50,[1],18.6 µM (active)
same,AC50,[2],18.6 µM (active)
COc1ccccc1C(=O)Nc1cc2c(cc1N1CCCCC1)n(C)c(=O)n2C,AC50,[1],18.6 µM (active)
same,outcome,[3],inactive
O=C1CSC(=O)N1C(CCc1ccncc1)COc1ccc(-c2cccc([N+](=O)[O-])c2)cc1 (centres undefined),AC50,[1],18.6 µM (active)
same,AC50,[2],18.6 µM (active)
COC(=O)C1C2CC3c4[nH]c5cc(OC)ccc5c4CCN3CC2CC(OC(=O)c2cc(OC)c(OC)c(OC)c2)C1OC (centres undefined),AC50,[1],20.9 µM (active)
same,AC50,[2],23.5 µM (active)
same,outcome,[3],inactive
C[C@H](NC(=O)c1c(N)nn2cccnc12)c1cc2cccc(C#Cc3cnn(C)c3)c2c(=O)n1-c1ccccc1,AC50,[1],12.9 µM (active)
same,outcome,[3],inactive
Cc1ccc(-c2ccc(C)cn2)nc1,outcome,[1],inactive
same,outcome,[2],inactive
same,outcome,[3],inactive
Cc1cc(Nc2ncnc3ccc(NC4=NC(C)(C)CO4)cc23)ccc1Oc1ccn2ncnc2c1,AC50,[1],14.8 µM (active)
same,outcome,[3],inactive
Cn1ncc2cc(-c3cnc(N)c(Cl)c3N3CCC4(CCNC4=O)CC3)ccc21,AC50,[1],20.9 µM (active)
same,outcome,[2],inactive
CC1CCC(n2c3cnccc3c3cnc(Nc4ccc5c(n4)CCN(C(=O)CO)C5)nc32)CC1 (centres undefined),outcome,[1],inactive
same,outcome,[2],inactive
same,outcome,[3],inactive
CCN1/C(=C/C(C)=O)Sc2ccc(OC)cc21,parasite load remaining,[4],36.4% (inactive)
same,viability,[4],92.3%
same,inhibition,[5],-4% (inactive)
same,fluorescence ratio (interference),[6],0.9 (inactive)
same,outcome,[7],inactive
same,z-score,[8],0.785 (inactive)
NC(=O)c1ccc2nc(-c3ccc(Oc4ccc(Cl)cc4)cc3)[nH]c2c1,parasite load remaining,[4],38.6% (inactive)
same,viability,[4],91.3%
same,SSMD,[9],0.89
same,cell count,[9],6720
same,plate-normalised HSF1 focus index,[9],1.06 (inactive)
S=C(NCc1ccc2c(c1)OCO2)N1CCN(c2ncnc3c2oc2ccccc23)CC1,SSMD,[9],2.08
same,cell count,[9],7510
same,plate-normalised HSF1 focus index,[9],1.08 (inactive)
same,viability,[10]; [12],112% (inactive)
same,viability,[10]; [13],101% (inactive)
same,viability,[10]; [14],89.7% (active)
same,viability,[10]; [15],92.1% (active)
same,viability,[10]; [16],117% (inactive)
same,viability,[10]; [17],100% (inactive)
same,viability,[10]; [18],96.6% (active)
same,viability,[10]; [19],98.2% (active)
same,viability,[10]; [20],109% (inactive)
same,viability,[10]; [21],104% (inactive)
same,viability,[10]; [22],97.2% (active)
same,viability,[10]; [23],95.2% (active)
same,viability,[10]; [24],105% (inactive)
same,viability,[10]; [25],98.9% (active)
same,viability,[10]; [26],109% (inactive)
same,viability,[10]; [27],105% (inactive)
same,viability,[10]; [28],115% (inactive)
same,viability,[10]; [29],111% (inactive)
same,viability,[10]; [30],110% (inactive)
same,viability,[10]; [31],101% (inactive)
same,viability,[10]; [32],110% (inactive)
same,viability,[10]; [33],111% (inactive)
same,viability,[10]; [34],105% (inactive)
same,viability,[10]; [35],104% (inactive)
same,viability,[10]; [36],118% (inactive)
same,viability,[10]; [37],107% (inactive)
same,viability,[10]; [38],103% (inactive)
same,viability,[10]; [39],103% (inactive)
same,viability,[10]; [40],128% (inactive)
same,viability,[10]; [41],129% (inactive)
same,viability,[10]; [42],101% (inactive)
same,viability,[10]; [43],101% (inactive)
CN1CCN(c2ccc(OC(F)(F)F)c(Nc3ncc4c(n3)-c3c(c(C(N)=O)nn3CCO)CC4)c2)CC1,viability,[10]; [12],119% (inactive)
same,viability,[10]; [13],114% (inactive)
same,viability,[10]; [14],90% (active)
same,viability,[10]; [15],84.5% (active)
same,viability,[10]; [16],125% (inactive)
same,viability,[10]; [17],112% (inactive)
same,viability,[10]; [18],94.4% (active)
same,viability,[10]; [19],86.5% (active)
same,viability,[10]; [20],123% (inactive)
same,viability,[10]; [21],105% (inactive)
same,viability,[10]; [22],88.1% (active)
same,viability,[10]; [23],58.9% (active)
same,viability,[10]; [24],125% (inactive)
same,viability,[10]; [25],60% (active)
same,viability,[10]; [26],78.1% (active)
same,viability,[10]; [27],20.2% (active)
same,viability,[10]; [28],67.6% (active)
same,viability,[10]; [29],40.8% (active)
same,viability,[10]; [30],64.7% (active)
same,viability,[10]; [31],14.3% (active)
same,viability,[10]; [32],49.1% (active)
same,viability,[10]; [33],27.6% (active)
same,viability,[10]; [34],70% (active)
same,viability,[10]; [35],13.1% (active)
same,viability,[10]; [36],37.5% (active)
same,viability,[10]; [37],28.9% (active)
same,viability,[10]; [38],73.8% (active)
same,viability,[10]; [39],13.7% (active)
same,viability,[10]; [40],40.7% (active)
same,viability,[10]; [41],26.6% (active)
same,viability,[10]; [42],74.1% (active)
same,viability,[10]; [43],14.5% (active)
CC(C)OC(=O)CCC/C=C\C[C@@H]1[C@@H](/C=C/[C@@H](O)COc2cccc(C(F)(F)F)c2)[C@H](O)C[C@@H]1O,remaining NAD,[11],10 nM (inactive)
